According to PubChem BioAssay (EPA / NIEHS):
Several values for one entry are separate records, joined by “and”; a condition that tells them apart may be missing. Identical values can stand only once. Inconclusive results are not listed. Some structures have more than one record in an assay (separate samples or runs), and their calls can disagree. Activity calls are given as the source filed them. Rule for the calls: active = hit-call score of the fitted dose curve at least 0.9, where 1 is the maximum; inconclusive = response in the unintended direction; inactive = score below 0.9.

Molecular target: human Retinoid X Receptor beta (RXRb), RXRB (gene 6257) (UniProt P28702)
Sequence (P28702 whole entry, looked up): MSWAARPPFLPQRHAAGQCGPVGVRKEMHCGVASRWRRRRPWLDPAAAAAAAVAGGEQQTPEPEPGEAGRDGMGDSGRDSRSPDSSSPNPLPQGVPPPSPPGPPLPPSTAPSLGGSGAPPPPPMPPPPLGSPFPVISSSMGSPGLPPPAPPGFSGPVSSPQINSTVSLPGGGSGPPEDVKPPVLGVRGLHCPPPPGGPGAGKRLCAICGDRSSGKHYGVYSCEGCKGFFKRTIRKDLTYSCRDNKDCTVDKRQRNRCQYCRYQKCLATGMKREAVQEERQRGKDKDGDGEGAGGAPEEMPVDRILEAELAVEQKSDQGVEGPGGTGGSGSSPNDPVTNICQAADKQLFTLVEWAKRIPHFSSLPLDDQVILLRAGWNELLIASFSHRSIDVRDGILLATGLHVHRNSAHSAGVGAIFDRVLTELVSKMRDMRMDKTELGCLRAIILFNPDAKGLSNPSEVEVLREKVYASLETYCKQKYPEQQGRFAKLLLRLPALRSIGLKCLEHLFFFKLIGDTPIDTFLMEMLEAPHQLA
Experiment: ATG_RXRb_TRANS: Attagene TRANS-FACTORIAL HepG2 Assay for human Retinoid X Receptor beta (RXRb) (AID 2283013)
Experimental: ATG_TRANS is a cell-based, multiplexed-readout assay that uses HepG2, a human liver cell line, with measurements taken at 24 hours after chemical dosing in a 24-well plate.ATG_RXRb_TRANS is one of 30 assay component(s) measured or calculated from the ATG_TRANS assay. It is designed to make measurements of mRNA induction, a form of inducible reporter, as detected with fluorescence intensity signals by Reverse transcription polymerase chain reaction (RT-PCR) and Capillary electrophoresis technology.Data from the assay component ATG_RXRb_TRANS was analyzed into 1 assay endpoint. This assay endpoint, ATG_RXRb_TRANS, was analyzed in the positive analysis fitting direction relative to DMSO as the negative control and baseline of activity. Using a type of inducible reporter, measures of mRNA for gain-of-signal activity can be used to understand the reporter gene at the transcription factor-level as they relate to the gene RXRB. Furthermore, this assay endpoint can be referred to as a primary readout, because this assay has produced multiple assay endpoints where this one serves a reporter gene function. To generalize the intended target to other relatable targets, this assay endpoint is annotated to the nuclear receptor intended target family, where the subfamily is non-steroidal.
Human liver HepG2 cells are transiently transfected with multiple reporter transcription units (MRTUs) in 6-well plates using FuGene 6 reagent (Roche; 3 ml FuGene/1 mg DNA). The MRTU constructs are regulated by a cis-regulating element (promoter). […] A major difference between the CIS and TRANS system is that in CIS activities of endogenous TFs are measured, whereas the TRANS assay evaluates changes in activities of exogenous, chimeric NR-Gal4 proteins. […] At the end of 24 hour incubation, total RNA was isolated using TriZol reagent (Invitrogen). The isolated RNA is then reverse-transcribed using oligo(dT) primer and Mo-MLV reverse transcriptase (Invitrogen) with DNAse I (Ambion) treatment for 30 min. The one-tenth of the produced cDNA was amplified by PCR using Taq DNA polymerase (Invitrogen) and two reporter sequence-specific primers. The PCR products were fluorescently labeled by primer extension with 6-arboxyfluorescein (6-FAM) 5'-labeled reporter sequence-specific primer (2 min at 95 C, 20 s at 68 C and 10 min at 72 C) and these products were digested with 5U of HpaI (New England Biolabs) for 2h at 37 C. The fragments were purified using Qiaquick PCR columns (Qiagen), analyzed on an ABI 3130xL genetic analyzer (Applied Biosystems) with peak positions identified by using a set of X-rhodamine (ROX)-labeled MapMarker1000 molecular weight standards (BioVentures). The raw capillary electrophoresis data was processed using Attagraph software (Attagene).

SMILES | outcome | AC50
Oc1ccc(Cl)cc1Cc1ccccc1 | inactive | 
CCCN(CCC)c1c([N+](=O)[O-])cc(C(F)(F)F)cc1[N+](=O)[O-] | inactive | 
Cc1cc(C)nc(NC(=O)NS(=O)(=O)c2ccccc2C(=O)OC2COC2)n1 | inactive | 
O=C(O)COc1ccc(Cl)cc1Cl | inactive | 
CC1(c2ccc(Oc3ccccc3)cc2)OC(=O)N(Nc2ccccc2)C1=O (stereo not given) | inactive | 
O=[N+]([O-])c1c(Cl)c(Cl)c(Cl)c(Cl)c1Cl | inactive | 
CNC(=O)/C=C(\C)OP(=O)(OC)OC | inactive | 
CCCN(CCOc1c(Cl)cc(Cl)cc1Cl)C(=O)n1ccnc1 | inactive | 
ClC1C(Cl)C(Cl)C(Cl)C(Cl)C1Cl (stereo not given) | inactive | 31.1 µM (active) and 26.2 µM (active)
N#Cc1c(Cl)c(Cl)c(Cl)c(C#N)c1Cl | inactive | 
O=C(Nc1ccccc1)Nc1cnns1 | inactive | 
O=C1c2ccccc2C(=O)N1SC(Cl)(Cl)Cl | inactive | 
CCS(=O)(=O)c1cccnc1S(=O)(=O)NC(=O)Nc1nc(OC)cc(OC)n1 | inactive | 
COC(=O)c1ccccc1CS(=O)(=O)NC(=O)Nc1nc(OC)cc(OC)n1 | inactive | 
C#CCN1C(=O)COc2cc(F)c(N3C(=O)C4=C(CCCC4)C3=O)cc21 | inactive | 
O=C(O)C(F)(F)C(F)(F)C(F)(F)C(F)(F)C(F)(F)C(F)(F)C(F)(F)F | inactive | 57 µM (active) and 37.4 µM (active) and 56.2 µM (active)
CC1(C)C(C=C(Cl)Cl)C1C(=O)OC(C#N)c1ccc(F)c(Oc2ccccc2)c1 (stereo not given) | inactive | 
COC(=O)c1ccccc1S(=O)(=O)NC(=O)Nc1nc(C)nc(OC)n1 | inactive | 

SMILES | outcome | AC50
O=S(=O)(O)C(F)(F)C(F)(F)C(F)(F)C(F)(F)C(F)(F)C(F)(F)C(F)(F)C(F)(F)F | inactive | 161 µM (active)
CC(C)N(C(=O)COc1nnc(C(F)(F)F)s1)c1ccc(F)cc1 | inactive | 
O=C(O)CCCOc1ccc(Cl)cc1Cl | inactive | 27 µM (active)
CCC(C)Nc1c([N+](=O)[O-])cc(C(C)(C)C)cc1[N+](=O)[O-] (stereo not given) | inactive | 
O=[N+]([O-])/N=C1\NCCN1Cc1ccc(Cl)nc1 | inactive | 
COc1nn(CSP(=S)(OC)OC)c(=O)s1 | inactive | 
CCN(CC)C(=O)SCc1ccc(Cl)cc1 | inactive | 
CCOCN(C(=O)CCl)c1c(C)cccc1CC | inactive | 
CC(C)(C)C(O)C(Oc1ccc(Cl)cc1)n1cncn1 (stereo not given) | inactive | 
N#CN | inactive | 
COP(=S)(OC)Oc1ccc([N+](=O)[O-])cc1 | inactive | 
Clc1ccccc1-c1nnc(-c2ccccc2Cl)nn1 | inactive | 
CC(C)OC(=O)Nc1cccc(Cl)c1 | inactive | 
CCOC1Oc2ccc(OS(C)(=O)=O)cc2C1(C)C (stereo not given) | inactive | 
[2H]C1([2H])[n+]2ccccc2-c2cccc[n+]2C1([2H])[2H] | inactive | 
CCC(C)(NC(=O)c1cc(Cl)c(C)c(Cl)c1)C(=O)CCl (stereo not given) | inactive | 
CNC(=O)Oc1cccc(N=CN(C)C)c1 | inactive | 
CC[C@H](C)[C@H]1O[C@]2(C=C[C@@H]1C)C[C@@H]1C[C@@H](C/C=C(\C)[C@@H](O[C@H]3C[C@H](OC)[C@@H](O[C@H]4C[C@H](OC)[C@@H](O)[C@H](C)O4)[C@H](C)O3)[C@@H](C)/C=C/C=C3\CO[C@@H]4[C@H](O)C(C)=C[C@@H](C(=O)O1)[C@]34O)O2 (tested in a mixture with another compound) | inactive | 
